Our source for the Potency and activation values is PubChem BioAssay (Tox21).

Records with an inconclusive call do not appear. Where a call stands in place of a potency, no number is given. Active and inactive are the calls of the source. Calls come from the whole dose curve.

This test in a line: p53 small molecule agonists, cell-based qHTS assay with human liver microsomes (AID 1963577).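 Note: p53 response element beta-lactamase reporter cells with liver microsomes plus NADPH.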 The following applies: HCT-116 p53RE-bla with human liver microsomes, ratio, 16 h; series mostly up to 66 µM. From the text:
National Center for Advancing Translational Sciences [NCATS]
Division of Preclinical Innovation [DPI]
U.S. Environmental Protection Agency [EPA]
National Institutes of Environmental Health Sciences [NIEHS]
National Toxicology Program [NTP]
U.S. Food and Drug Administration [FDA]
p53, a tumor suppressor protein, is activated following cellular insult, including DNA damage and other cellular stresses. The activation of p53 regulates cell fate by inducing DNA repair, cell cycle arrest, apoptosis, or cellular senescence. The activation of p53, therefore, is a good indicator of DNA damage and other cellular stresses. […] The activation of the reporter gene under culture conditions can be detected by fluorescence intensity.
Tox21 Assay Protocol Summary:
The p53RE-bla cells were dispensed at 4,000cells/3ul/well in 1536-well black-clear bottom plates. After the assay plates were incubated at 37 C, 5% CO2 incubator for 5 hours, 23 nL of compounds dissolved in DMSO, positive controls or DMSO only was transferred to the assay plate. Following compound addition, 3 uL of human liver microsomes (XenoTech, Kansas City, KS) at final concentration of 0.5 mg/mL and 1uL of Beta-Nicotinamide adenine dinucleotide 2-phosphate (NADPH) at final concentration of 0.5 mg/mL were transferred to the assay plate. The plates were incubated at 37 C for 16 hours. 1 uL of LiveBLAzer detection mixture was added to each well and the plates were incubated at room temperature in the dark for 2 h.
A general note: In qHTS, concentration-response curves come from the screen itself.
Consider `C=COCCOCCOC=C`, for which the Potency entry was “inactive”.

In the case of `Cc1cccc(C)c1NC(=O)C(C)N` (stereo not given), the Potency entry was “inactive”.

With `CN[C@H]1CC[C@@H](c2ccc(Cl)c(Cl)c2)c2ccccc21`, the Potency result was “inactive”.

Turning to `CCOB(OCC)OCC`, the Potency result was “inactive”.

Take `Cc1ccc(O)c2ncccc12`: the Potency result was “inactive”.

For `C[C@]12CCC(=O)C=C1[C@@H]1C[C@@H]1[C@H]1[C@@H]3[C@@H]4C[C@@H]4[C@@]4(CCC(=O)O4)[C@@]3(C)CC[C@@H]12`, the Potency result is “inactive”.

`O=C1Cc2cc(CCN3CCN(c4nsc5ccccc45)CC3)c(Cl)cc2N1`: the Potency entry is “inactive”.

Take `O=C(O)COc1nn(Cc2ccccc2)c2ccccc12`: the Potency entry was “inactive”.

In the case of `Nc1ccc(N=Nc2ccccc2)c(N)c1`, the Potency entry is “inactive”.

Consider `Cc1cc(Cl)c(C)cc1Cl`, for which the Potency entry is “inactive”.

Turning to `Oc1ccc(C2(c3ccc(O)cc3)CC3CC2C2CCCC32)cc1` (stereo not given), the Potency entry was “inactive”.

As for `CCCCCc1ccc(O)cc1`, the Potency result is “inactive”.

As for `CCCCCCCCCCCCCCCCC(C(=O)O)C(O)(CC(=O)O)C(=O)O` (stereo not given), the Potency entry is “inactive”.

Turning to `Cc1cccc(Nc2ccccc2)c1`, the Potency result is “inactive”.

With `CC(C)NC(=O)c1ccc(C=O)cc1`, the Potency entry was “inactive”.

Regarding `c1ccc(OCc2ccc(CCCN3CCOCC3)cc2)cc1`, the Potency result is “inactive”.

Consider `C=CC(=O)OCCC#N`, for which the Potency entry was “inactive”.

With `O=C(/C=C/c1ccc([N+](=O)[O-])cc1)c1ccccc1`, the Potency result is “inactive”.

As to `COC(C)(C)CC(C)=O`, the Potency entry was “inactive”.

As for `CCCCCC(C)OC(=O)COc1ccc(Cl)c2cccnc12` (stereo not given), the Potency result was “inactive”.

Take `COC(=O)C1=C(C)NC(C)=C(C(=O)OCCCN2CCC(c3ccccc3)(c3ccccc3)CC2)C1c1cccc([N+](=O)[O-])c1` (stereo not given): the Potency entry was “inactive”.

Take `CC(=O)Nc1ccc(/C=N/NC(N)=S)cc1`: the Potency result is “inactive”.

Consider `CCCCCC`, for which the Potency entry is “inactive”.

Turning to `CCCCN(CCCC)C(=S)SSC(=S)N(CCCC)CCCC`, the Potency entry is “inactive”.

Turning to `Clc1ccc(C(Cn2ccnc2)OCc2ccc(Sc3ccccc3)cc2)c(Cl)c1` (stereo not given), the Potency result is “inactive”.

For `C=C[Si]1(C)O[Si](C)(C=C)O[Si](C)(C=C)O[Si](C)(C=C)O1` (stereo not given), the Potency entry was “inactive”.

As to `CC1=C(/C=C/C(C)=C/C=C/C(C)=C\C=O)C(C)(C)CCC1`, the Potency entry was “inactive”.

Regarding `COC(=O)CC(C)CCC=C(C)C` (stereo not given), the Potency result is “inactive”.

As to `O=C1c2ccccc2C(=O)c2c1ccc(O)c2O`, the Potency entry is “inactive”.

`Cc1c(Nc2ncccc2C(=O)O)cccc1C(F)(F)F`: the Potency result was “inactive”.

Regarding `Oc1ccccc1-c1nnco1`, the Potency entry was “inactive”.

In the case of `CCN1/C(=C/C=C/c2sc3ccccc3[n+]2CC)Sc2ccccc21`, the activation is 15.3% [at 13.5 µM] (inactive).

For the compound `O=C(Cl)c1ccc(F)c(Cl)c1`, the Potency result was “inactive”.

Turning to `CNCC(O)c1ccc(O)c(O)c1` (stereo not given), the Potency entry is “inactive”.

`Cc1ccc(S(=O)(=O)C(I)I)cc1`: the Potency result was “inactive”.

Take `C#C[C@]1(O)CC[C@H]2[C@@H]3CCc4cc(OC5CCCC5)ccc4[C@H]3CC[C@@]21C`: the Potency entry was “inactive”.

`O=C1CCCCCCCCCCCCCCO1`: the Potency result was “inactive”.

For `CC(C)CCOC(=O)c1ccc(N(C)C)cc1`, the Potency result is “inactive”.

In the case of `COc1cc([C@@H]2c3cc4c(cc3[C@@H](O[C@@H]3O[C@@H]5CO[C@@H](C)O[C@H]5[C@H](O)[C@H]3O)[C@H]3COC(=O)[C@H]23)OCO4)cc(OC)c1O`, the Potency entry is “inactive”.

With `Cc1onc(-c2c(Cl)cccc2Cl)c1C(=O)N[C@@H]1C(=O)N2[C@@H]1SC(C)(C)[C@@H]2C(=O)O`, the Potency result was “inactive”.
